SUMO Mot1 rescue = SUMOylation pathway inhibition by Mot1-301 growth rescue | S. cerevisiae Mot1-301 growth rescue, ATP luminescence, 38.5C; percent above DMSO median, 100 means doubled | growth rescue, % at 18.8 µM | actives 1% (n = 320,000) | AID 2716;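 active = every valid replicate shows activation above 250% relative to neutral control wells; inactive = the rest, any valid replicate at or below 250%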;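 note: OY570 slx delta 5 strain wells were the positive control but not used for scaling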
MsrA act = activates bovine MsrA enzyme; actives 0.3% (n = 360,000); AID 602163; activation, % at 10.6 µM; purified bovine MsrA, absorbance read-out; in the data active = activation above about 7.5%;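 note: 0% = vehicle and 100% = reference activator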
MsrA inh = inhibitors of bovine MsrA; purified bovine MsrA, absorbance read-out; inhibition, % at 15.5 µM; actives 0.75% (n = 360,000); AID 651718; in the data active = inhibition above about 4.5%;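 note: 0% = vehicle wells with enzyme and 100% = reference inhibitor wells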
PKA-R1A act = PKA-R1A complex activation; P00514+P68181; PKA-R1A dissociation, Cy5-IP20 fluorescence polarization; scaled: DMSO 0%, 113 µM cGMP 100%; activation, % at 11.4 µM; actives 0.083% (n = 340,000);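 active = percent activation above the mean of all tested compounds plus 3 SD, cut at about 19% in these data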;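 note: higher means more PKAc released from R1A so a rise in polarization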
PKA-R2B act = PKA-R2B complex activation. PKA-R2B holoenzyme dissociation, Cy5-IP20 fluorescence polarization; R2B truncated from residue 108, S112A mutant; 0% DMSO only, 100% 113 µM cGMP. activation, % at 11.4 µM. actives 0.079% (n = 340,000). AID 504700;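 active = activation above a cutoff set at the mean over all compounds plus 3 SD, cut at about 18% in these data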;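 note: higher means more holoenzyme dissociation and a rise in polarization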
Target sequence (P31323 whole entry, looked up, other chains not shown, the tested form may be a part): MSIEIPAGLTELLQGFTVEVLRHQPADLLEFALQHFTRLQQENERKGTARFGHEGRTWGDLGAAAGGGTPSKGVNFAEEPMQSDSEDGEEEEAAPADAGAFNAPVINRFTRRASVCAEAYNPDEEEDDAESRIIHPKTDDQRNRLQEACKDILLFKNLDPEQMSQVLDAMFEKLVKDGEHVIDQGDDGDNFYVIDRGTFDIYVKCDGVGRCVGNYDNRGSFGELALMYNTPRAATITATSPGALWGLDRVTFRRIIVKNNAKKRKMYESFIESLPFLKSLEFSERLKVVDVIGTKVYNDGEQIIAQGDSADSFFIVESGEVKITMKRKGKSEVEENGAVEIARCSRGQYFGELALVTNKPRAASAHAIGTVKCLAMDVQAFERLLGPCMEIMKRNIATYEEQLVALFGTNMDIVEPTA
MsrA act confirm = confirmation of bovine methionine sulfoxide reductase A activators; activation, % at 10.6 µM; purified bovine MsrA, absorbance read-out; actives 12% (n = 1,000); shares compounds with MsrA act; AID 602270; in the data active = activation above about 4%;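 note: enzyme coupled to thioredoxin and thioredoxin reductase with NADPH; 0% = vehicle wells and 100% = reference activator wells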
Starred values were filed as active, the others as inactive. Rows were chosen to be rich in hits. Some 2% of all compounds tested hit in one or more screens of this group.

Cc1cc(C)c2c(-n3cccc3)c(C(=O)NNS(=O)(=O)c3ccc(Br)cc3)sc2n1 was read as MsrA act 8.5*, MsrA inh 1, PKA-R1A act -3, PKA-R2B act -6 and MsrA act confirm -2.
`COC1=CC(=O)OC(c2cccc(C#N)c2)C1` (stereo not given) gave MsrA inh -1.
`COC(=O)C1=C(C)N(Cc2ccccc2C(F)(F)F)C(=NCc2ccc3c(c2)OCO3)NC1c1cccc(C(F)(F)F)c1` (stereo not given) gave MsrA inh -1.
Cc1ccc(C)c2nc3sc(C(=O)N4CCOCC4)c(N)c3cc12 was read as SUMO Mot1 rescue 0, MsrA act 8.8*, MsrA inh 2, PKA-R1A act -14, PKA-R2B act 2 and MsrA act confirm 4.9*.
Screening CCC(C(=O)NCCCN1CCCCCC1)n1nc(C)c2sc3ccccc3c2c1=O (stereo not given) returned SUMO Mot1 rescue -7, MsrA act -1, MsrA inh 0, PKA-R1A act -6 and PKA-R2B act -3.
`CCN(c1cc(C)cc(C)c1)S(=O)(=O)c1nnc(NC(=O)c2ccco2)s1` gave SUMO Mot1 rescue -12, MsrA act 3, MsrA inh 4, PKA-R1A act 0 and PKA-R2B act 1.
`CO/N=C/c1ccc(N2CCCC2)c([N+](=O)[O-])c1` gave SUMO Mot1 rescue 15, MsrA act 17*, MsrA inh 3, PKA-R1A act 4, PKA-R2B act -1 and MsrA act confirm 5.8*.
`O=C(NC1CC1)C1=C[C@@H](c2ccc(C(F)(F)F)cc2)C[C@@H](OCc2ccc(CO)cc2)O1` gave SUMO Mot1 rescue -16, MsrA act 8.1*, MsrA inh 1, PKA-R1A act -11, PKA-R2B act 4 and MsrA act confirm 3.
For CC1CCN(CCCNC(=O)c2cn(C)c3ccc(S(=O)(=O)N4CCCC4)cc3c2=O)CC1 the results were SUMO Mot1 rescue -7, MsrA act 7.9*, MsrA inh 3, PKA-R1A act 4, PKA-R2B act 2 and MsrA act confirm 0.
For CC1(C(=O)Nc2ccc3c(c2)OCCO3)CN(S(C)(=O)=O)CC(=O)N1CCc1ccccc1 (stereo not given) the results were MsrA inh 1.
COC(=O)C1=C(C)N(C)C(=NCc2ccccc2)NC1CCc1ccccc1 (stereo not given) was read as MsrA inh -1.
Screening COc1cc(NC(=O)c2cc(OC)c(OC)c(OC)c2)c(OC)cc1NC(=O)CN1CCCCC1 returned SUMO Mot1 rescue 10, MsrA act 8.4*, MsrA inh 1, PKA-R1A act 1, PKA-R2B act -9 and MsrA act confirm 0.
For Fc1ccc(-c2nc3ccc(Br)cn3c2Cc2cccc(Cl)c2)cc1 the results were MsrA act 8.2*, MsrA inh 0 and MsrA act confirm -2.
For Cc1cccc(NNC(=S)Nc2c(C)cccc2C)c1 the results were SUMO Mot1 rescue -8, MsrA act 8.0*, MsrA inh 1, PKA-R1A act 7, PKA-R2B act -2 and MsrA act confirm 1.
For CCCOc1ccc(-c2nc(=S)[nH][nH]2)cc1 the results were SUMO Mot1 rescue -5, MsrA act 9.2*, MsrA inh 1, PKA-R1A act -3, PKA-R2B act -7 and MsrA act confirm 3.
O=C(NC(=O)c1cccc(F)c1)OC[C@@H]1CCCN2CCCC[C@H]12 was read as SUMO Mot1 rescue 4, MsrA act 8.8*, MsrA inh -1, PKA-R1A act -1, PKA-R2B act 7 and MsrA act confirm -2.
For CCN(CC)Cc1c(O)ccc2c(-c3ccccc3)cc(=O)oc12 the results were SUMO Mot1 rescue 8, MsrA act 0, MsrA inh 1, PKA-R1A act 3 and PKA-R2B act 8.
`COc1ccc(-c2nnc(CSc3nnc(-c4ccncc4)n3C3CCCCC3)o2)cc1OC` gave SUMO Mot1 rescue 7, MsrA act 1, MsrA inh -1, PKA-R1A act -4 and PKA-R2B act 2.
For O=C(NCC1CCCCC1)c1cccc([N+](=O)[O-])c1 the results were SUMO Mot1 rescue -10, MsrA act 0, MsrA inh 0, PKA-R1A act -10 and PKA-R2B act -7.

Bioassay records: PubChem BioAssay, several laboratories
